# Reference: PubChem BioAssay
# Activity calls are given as the source filed them.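 The calls were made as follows, unless noted: active = GFP response above 150% of the DMSO level; inconclusive = fewer than 70 events counted for a yeast strain; inactive = the rest.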
# Tests used:
# [1] = RPL19A-GFP modulators, yeast TOR pathway, confirmation, cell-based, S. cerevisiae, flow cytometry, cherry picks, mother/daughter gates (AID 2270;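 active = GFP response below 50% of the DMSO control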); conditions: S. cerevisiae RPL19A-GFP strain, 3 h, at 10 µM, stronger effect = lower value, 100 = same GFP as DMSO wells
# [2] = LAP4-GFP expression modulators in yeast, confirmation, cell-based, cherry picks, flow cytometry, mother/daughter gates (AID 2271;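 active = GFP response above 150% of the DMSO control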;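 also: ratio of sample to DMSO plate mean so 100% equals DMSO level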); conditions: S. cerevisiae LAP4-GFP strain, 3 h, at 10 µM, stronger effect = higher value, 100 means same as DMSO control
# [3] = modulators of MEP2-GFP levels in yeast, confirmation, S. cerevisiae, flow cytometry GFP, cherry picks (AID 2272;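 active = GFP response above 150% of the DMSO control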;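 also: ratio of well signal to plate DMSO mean so 100% equals DMSO level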); conditions: S. cerevisiae MEP2-GFP strain, 3 h, at 10 µM, stronger effect = higher value
# [4] = AGP1-GFP expression modulators, hit retest, confirmation, cell-based, flow cytometry, S. cerevisiae, cherry picks (AID 2273);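 also: median GFP channel fluorescence over the whole cell population gate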; conditions: S. cerevisiae AGP1-GFP strain, 3 h, at 10 µM
# [5] = modulators of CIT2-GFP expression in yeast, confirmation, S. cerevisiae, GFP fusion, cherry picks, mother/daughter gates (AID 2274); conditions: S. cerevisiae CIT2-GFP strain, flow cytometry, 3 h, at 10 µM, stronger effect = higher value
# [6] = inhibitors of CD8+ T cell-vesicle binding, pilot screen, LFA-1/ICAM-1 modulator project, MLPCN validation set, flow cytometry (AID 2523;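 active = response below a set limit, under 55% cells CD8-positive and vesicle-bound, and CD8 cells' 90th-percentile brightness under 279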;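 as to vesicle binding response: mean PE anti-B7-1 fluorescence of CD8+ cells relative to row control; 100% = QL9-loaded vesicles with DMSO vehicle in the same plate row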); conditions: 2C mouse CD8+ T cells, at 7 µM, stronger effect = lower value; double positive events: measured here: CD8+/vesicle+ event percentage
# [7] = biological target: Integrin beta-1 (Homo sapiens) + Integrin alpha-4 (Homo sapiens) (UniProt P13612+P05556); test: inhibition of HUTS-21 binding to VLA-4, pilot screen, VLA-4 allosteric modulator project, U937 cells, HUTS-21 mAb, flow cytometry, validation set (AID 2674;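 active = inhibition above 50%, about 3 SD of the validation set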;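 also: antibody binding induced by the VLA-4 ligand LDV present at three times its Kd; 0% = LDV ligand with antibody and no compound and 100% = antibody without LDV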); conditions: HUTS-21 LIBS mAb binding, at 6.7 µM, stronger effect = higher value, binding induced by LDV ligand
# Chain of Integrin beta-1 (Homo sapiens) + Integrin alpha-4 (Homo sapiens) (P05556 whole entry, looked up): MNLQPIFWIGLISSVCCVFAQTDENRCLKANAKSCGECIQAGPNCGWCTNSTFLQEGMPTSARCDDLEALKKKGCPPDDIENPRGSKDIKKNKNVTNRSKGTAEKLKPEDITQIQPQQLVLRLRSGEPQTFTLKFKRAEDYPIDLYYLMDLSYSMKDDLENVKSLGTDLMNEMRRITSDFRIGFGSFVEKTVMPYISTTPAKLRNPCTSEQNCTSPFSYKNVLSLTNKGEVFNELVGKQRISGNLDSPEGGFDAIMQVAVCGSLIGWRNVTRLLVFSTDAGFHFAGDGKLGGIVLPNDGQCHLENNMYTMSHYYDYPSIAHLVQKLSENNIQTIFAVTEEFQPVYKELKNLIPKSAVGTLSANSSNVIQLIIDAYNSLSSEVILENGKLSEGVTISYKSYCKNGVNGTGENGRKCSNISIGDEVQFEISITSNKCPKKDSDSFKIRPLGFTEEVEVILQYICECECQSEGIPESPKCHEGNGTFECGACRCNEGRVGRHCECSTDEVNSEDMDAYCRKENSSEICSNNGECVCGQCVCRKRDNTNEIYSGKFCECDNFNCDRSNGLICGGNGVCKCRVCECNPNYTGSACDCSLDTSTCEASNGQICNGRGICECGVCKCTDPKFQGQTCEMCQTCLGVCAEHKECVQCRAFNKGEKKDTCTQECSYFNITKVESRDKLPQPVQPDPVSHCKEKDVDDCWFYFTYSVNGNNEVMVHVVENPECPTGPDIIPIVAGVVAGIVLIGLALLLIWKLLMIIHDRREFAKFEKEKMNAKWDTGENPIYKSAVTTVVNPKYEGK
# Chain of Integrin beta-1 (Homo sapiens) + Integrin alpha-4 (Homo sapiens) (P13612 whole entry, looked up): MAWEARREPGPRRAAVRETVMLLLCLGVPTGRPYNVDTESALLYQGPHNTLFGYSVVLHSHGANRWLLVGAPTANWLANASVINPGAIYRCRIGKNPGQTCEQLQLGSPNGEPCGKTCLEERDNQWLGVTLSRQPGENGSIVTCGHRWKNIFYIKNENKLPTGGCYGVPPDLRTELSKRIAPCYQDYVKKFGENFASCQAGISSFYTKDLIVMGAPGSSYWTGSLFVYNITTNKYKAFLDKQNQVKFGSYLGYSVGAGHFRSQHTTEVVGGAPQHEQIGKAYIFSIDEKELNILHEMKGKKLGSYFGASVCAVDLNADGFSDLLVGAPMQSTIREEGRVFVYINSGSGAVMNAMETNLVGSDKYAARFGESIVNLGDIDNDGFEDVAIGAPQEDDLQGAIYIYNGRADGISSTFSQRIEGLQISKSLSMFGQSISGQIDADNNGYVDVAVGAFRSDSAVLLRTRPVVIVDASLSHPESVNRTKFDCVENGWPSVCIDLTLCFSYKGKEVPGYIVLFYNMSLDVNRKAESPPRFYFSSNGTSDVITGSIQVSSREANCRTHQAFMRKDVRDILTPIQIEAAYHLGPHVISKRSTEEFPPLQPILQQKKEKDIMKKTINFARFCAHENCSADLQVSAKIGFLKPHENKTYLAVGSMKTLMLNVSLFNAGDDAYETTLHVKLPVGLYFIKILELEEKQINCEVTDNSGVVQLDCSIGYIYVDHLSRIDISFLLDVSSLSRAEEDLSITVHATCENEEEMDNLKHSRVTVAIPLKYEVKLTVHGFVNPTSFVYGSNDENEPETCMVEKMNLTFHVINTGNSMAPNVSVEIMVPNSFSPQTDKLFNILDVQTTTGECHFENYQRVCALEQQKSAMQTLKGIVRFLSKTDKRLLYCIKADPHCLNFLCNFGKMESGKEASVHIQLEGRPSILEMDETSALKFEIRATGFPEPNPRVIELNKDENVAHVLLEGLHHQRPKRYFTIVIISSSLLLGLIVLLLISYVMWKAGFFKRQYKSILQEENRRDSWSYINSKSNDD
# [8] = superoxide lowering in aged yeast cells, pilot screen, validation compound set (AID 2706;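 active = superoxide response below 65% of plate, a cut near 3 SD across the whole screen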;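 also: yeast exposed to compound for one week at 30 degrees C before staining; 100% = mean of all compound wells on the same plate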); conditions: S. cerevisiae aging, superoxide DHE fluorescence; at 10 µM, stronger effect = lower value
# [9] = biological target: Beta-adrenergic receptor kinase 1 (Homo sapiens) (UniProt P25098); test: GRK2 binders displacing RNA aptamer, biochemical, validation, human GRK2, bead flow cytometry (AID 488806;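 active = aptamer binding inhibition above 30%, about 3 SD of noise from non-fluorescent compounds; inactive = inhibition at or below 30%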); conditions: bead-bound GRK2, FAM-aptamer displacement, at 10 µM, stronger effect = higher value
# Chain of Beta-adrenergic receptor kinase 1 (Homo sapiens) (P25098 whole entry, looked up): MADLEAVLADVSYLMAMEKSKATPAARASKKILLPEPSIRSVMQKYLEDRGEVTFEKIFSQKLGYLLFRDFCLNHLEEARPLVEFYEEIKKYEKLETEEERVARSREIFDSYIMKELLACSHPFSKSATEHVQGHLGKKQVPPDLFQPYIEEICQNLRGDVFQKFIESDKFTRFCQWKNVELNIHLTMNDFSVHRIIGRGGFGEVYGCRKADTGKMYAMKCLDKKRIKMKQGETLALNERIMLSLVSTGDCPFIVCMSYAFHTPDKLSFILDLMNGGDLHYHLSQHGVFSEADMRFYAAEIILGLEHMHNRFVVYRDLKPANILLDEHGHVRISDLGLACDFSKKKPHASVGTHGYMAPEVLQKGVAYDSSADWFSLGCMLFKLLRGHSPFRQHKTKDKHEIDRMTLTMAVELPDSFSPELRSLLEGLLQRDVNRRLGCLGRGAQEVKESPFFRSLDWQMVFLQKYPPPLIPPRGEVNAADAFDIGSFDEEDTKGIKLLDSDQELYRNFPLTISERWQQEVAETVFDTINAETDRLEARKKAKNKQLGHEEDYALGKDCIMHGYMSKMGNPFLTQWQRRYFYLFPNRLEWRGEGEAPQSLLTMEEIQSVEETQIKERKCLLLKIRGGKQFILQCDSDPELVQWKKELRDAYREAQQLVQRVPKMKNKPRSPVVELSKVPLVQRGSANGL
# [10] = biological target: Beta-2 adrenergic receptor (Homo sapiens) (UniProt P07550); test: beta2AR agonists driving receptor internalization, pilot screen, cell-based, FAP fluorogen, flow cytometry, validation set (AID 504459;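 active = percent response above 42, roughly 3 SD of non-fluorescent test compounds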;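 also: agonist-driven loss of surface beta2AR via internalization measured by FAP dye flow cytometry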); conditions: Am2.2-beta2AR cells, FAP surface receptor flow cytometry; at 10 µM; stronger effect = higher value
# Chain of Beta-2 adrenergic receptor (Homo sapiens) (P07550 whole entry, looked up): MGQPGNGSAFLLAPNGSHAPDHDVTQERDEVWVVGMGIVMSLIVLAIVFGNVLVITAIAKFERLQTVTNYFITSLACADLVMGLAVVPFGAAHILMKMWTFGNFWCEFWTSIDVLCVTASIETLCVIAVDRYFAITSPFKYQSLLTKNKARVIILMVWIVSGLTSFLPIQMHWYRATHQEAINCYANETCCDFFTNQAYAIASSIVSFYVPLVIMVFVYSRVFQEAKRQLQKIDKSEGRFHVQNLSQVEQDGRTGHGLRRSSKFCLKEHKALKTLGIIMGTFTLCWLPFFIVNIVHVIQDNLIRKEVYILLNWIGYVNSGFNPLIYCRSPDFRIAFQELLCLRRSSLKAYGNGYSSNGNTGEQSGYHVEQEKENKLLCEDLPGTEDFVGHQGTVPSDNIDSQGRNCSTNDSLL
# [11] = biological target: AP-2 complex subunit beta (Homo sapiens) (UniProt P63010); test: inhibitors of arrestin peptide binding to AP2, pilot screen, biochemical, validation set, GST-AP2 beads, flow cytometry (AID 504541;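 active = inhibition above 54%, about 3 SD of non-fluorescent compounds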;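 also: AP2 carries R879A mutation and is captured from E. coli lysate; bead-bound FITC arrestin peptide fluorescence measuring arrestin peptide binding to AP2; 0% = DMSO wells and 100% = excess unlabeled arrestin peptide control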); conditions: FITC arrestin peptide, at 10 µM, stronger effect = higher value, AP2 beta2 appendage fragment, R879A mutant
# Chain of AP-2 complex subunit beta (Homo sapiens) (P63010 whole entry, looked up, the tested form may be a part, one chain of several): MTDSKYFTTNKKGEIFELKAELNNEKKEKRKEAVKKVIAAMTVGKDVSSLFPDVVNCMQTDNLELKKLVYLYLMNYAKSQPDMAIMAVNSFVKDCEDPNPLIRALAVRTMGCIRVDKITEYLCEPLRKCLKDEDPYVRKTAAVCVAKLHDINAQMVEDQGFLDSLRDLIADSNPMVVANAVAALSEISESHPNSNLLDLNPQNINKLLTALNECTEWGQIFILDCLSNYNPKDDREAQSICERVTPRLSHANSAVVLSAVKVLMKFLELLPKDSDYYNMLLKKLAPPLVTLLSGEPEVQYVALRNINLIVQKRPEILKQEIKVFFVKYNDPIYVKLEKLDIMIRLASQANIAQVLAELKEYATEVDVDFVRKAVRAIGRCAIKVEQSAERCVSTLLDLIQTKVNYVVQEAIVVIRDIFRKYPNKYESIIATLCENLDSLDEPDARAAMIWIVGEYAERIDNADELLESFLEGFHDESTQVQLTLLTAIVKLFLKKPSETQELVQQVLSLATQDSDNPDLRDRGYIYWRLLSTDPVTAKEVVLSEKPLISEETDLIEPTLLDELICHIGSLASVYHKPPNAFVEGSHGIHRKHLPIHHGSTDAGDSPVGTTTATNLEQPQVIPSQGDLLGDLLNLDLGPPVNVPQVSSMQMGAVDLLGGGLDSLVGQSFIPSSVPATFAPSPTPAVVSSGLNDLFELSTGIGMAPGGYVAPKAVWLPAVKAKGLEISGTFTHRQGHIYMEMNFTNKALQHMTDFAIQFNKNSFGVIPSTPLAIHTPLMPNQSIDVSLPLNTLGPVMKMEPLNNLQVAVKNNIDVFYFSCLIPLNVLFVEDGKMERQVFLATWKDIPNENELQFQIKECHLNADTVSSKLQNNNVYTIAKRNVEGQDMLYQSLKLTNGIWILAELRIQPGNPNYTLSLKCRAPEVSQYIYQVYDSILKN
# [12] = yeast V-ATPase proton transport modulators, S. cerevisiae, pHLuorin, HTS validation (AID 504600; in the data active = response above about 15%;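 also: plate controls were DMSO for no effect and reference compound for full effect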); conditions: S. cerevisiae pHLuorin cytosolic pH, at 10 µM, stronger effect = higher value
# [13] = system: anti-desmoglein-3 scFv antibody binding to human DSG3; test: inhibitors of anti-DSG3 scFv binding to DSG3, pilot screen, biochemical, validation compound set, bead-based, flow cytometry (AID 588368;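 active = binding below the plate cutoff, the plate median minus 3 SD, with a reading above zero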;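 also: signal is the median channel fluorescence of bead-bound GFP antibody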); conditions: Protein G beads, DSG3-Fc, scFv-GFP binding, at 10 µM, stronger effect = lower value
# [14] = inhibitors of fungal efflux pumps CDR1, CDR2, MDR1, pilot screen, validation compound set, multiplex, phenotypic (AID 588506;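 active = efflux inhibition above 0.42, the validation set average plus 4 SD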;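 also: Nile Red retained in cells so higher fluorescence means more efflux inhibition; 0 = negative control wells and 1 = enniatin B 25 µM full block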); conditions: S. cerevisiae pump-expressing triplex, Nile Red efflux flow cytometry; at 10 µM; stronger effect = higher value; the pumps come from Candida albicans
# [15] = biological target: ATP-binding cassette sub-family B member 6 (Homo sapiens) (UniProt Q9NP58); test: ABCB6 transporter inhibitors, pilot screen, K562-ABCB6 cells, flow cytometry, validation set (AID 588550;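 active = inhibition above the screen-wide mean plus 3 SD, about 51%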;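 also: 0% = DMSO wells and 100% = benzethonium chloride 70 µM positive control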); conditions: K562-ABCB6 porphyrin accumulation, 1 h, at 10 µM, stronger effect = higher value
# Chain of ATP-binding cassette sub-family B member 6 (Homo sapiens) (Q9NP58 whole entry, looked up): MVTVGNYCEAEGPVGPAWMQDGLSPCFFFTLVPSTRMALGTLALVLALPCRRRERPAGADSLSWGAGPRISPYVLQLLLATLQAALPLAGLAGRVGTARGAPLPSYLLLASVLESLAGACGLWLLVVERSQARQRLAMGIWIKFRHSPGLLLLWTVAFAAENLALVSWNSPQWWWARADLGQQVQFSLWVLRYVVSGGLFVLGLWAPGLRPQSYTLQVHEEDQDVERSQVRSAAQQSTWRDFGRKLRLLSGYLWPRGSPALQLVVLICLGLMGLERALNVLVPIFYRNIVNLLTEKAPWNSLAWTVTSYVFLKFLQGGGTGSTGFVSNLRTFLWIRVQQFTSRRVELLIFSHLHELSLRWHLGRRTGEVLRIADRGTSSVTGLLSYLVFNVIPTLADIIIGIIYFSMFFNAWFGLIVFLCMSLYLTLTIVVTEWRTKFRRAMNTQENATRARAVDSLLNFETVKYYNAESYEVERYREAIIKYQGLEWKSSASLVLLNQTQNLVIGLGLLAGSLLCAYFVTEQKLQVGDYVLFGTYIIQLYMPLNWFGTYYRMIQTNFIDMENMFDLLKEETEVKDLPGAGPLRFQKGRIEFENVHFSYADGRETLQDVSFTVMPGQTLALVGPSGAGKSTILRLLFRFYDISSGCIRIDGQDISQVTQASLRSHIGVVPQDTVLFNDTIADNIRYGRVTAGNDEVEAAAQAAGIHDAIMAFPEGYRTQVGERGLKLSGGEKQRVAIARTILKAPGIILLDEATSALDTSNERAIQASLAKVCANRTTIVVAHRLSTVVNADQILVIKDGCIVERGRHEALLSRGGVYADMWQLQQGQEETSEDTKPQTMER
# [16] = promoters of myeloid differentiation in arrested cells, primary screen, cell-based, GFP/MAC1 double positive, flow cytometry, validation set (AID 588685;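 active = differentiation response of at least 50%, scaled between solvent and reference control, from cells with both markers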;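 also: compound exposure lasts four days before antibody staining and flow analysis; 0% = DMSO wells and 100% = 5 µM fulvestrant positive control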); conditions: ER-HoxA9 marrow cells, stronger effect = higher value, normalized: vehicle 0, fulvestrant 100
# [17] = measured here: daughter cell gate
# [18] = measured here: mother cell gate
# [19] = measured here: mother cell gate response
# [20] = measured here: daughter cell gate response
structure (smiles),measurement,setting,value
COc1ccccc1-c1noc(-c2cccnc2)n1,GFP response vs DMSO,[1],95.3% (inactive)
same,GFP response vs DMSO,[1]; [17],93%
same,GFP response vs DMSO,[1]; [18],95.4%
same,GFP response relative to DMSO,[2],97.7% (inactive)
same,GFP response vs DMSO,[3],108% (inactive)
same,"GFP response, % of DMSO",[4],96.6% (inactive)
same,"GFP response, % of DMSO",[5],95.8% (inactive)
same,"GFP response, % of DMSO",[5]; [17],88.7%
same,"GFP response, % of DMSO",[5]; [18],82.6%
COc1ccccc1C1C2=C(CC(C)(C)CC2=O)N(CC(=O)O)C2=C1C(=O)CC(C)(C)C2,GFP response vs DMSO,[1],102% (inactive)
same,GFP response vs DMSO,[1]; [17],93%
same,GFP response vs DMSO,[1]; [18],94%
same,GFP response relative to DMSO,[2],105% (inactive)
same,GFP response vs DMSO,[3],133% (inactive)
same,"GFP response, % of DMSO",[4],98.9% (inactive)
same,"GFP response, % of DMSO",[5],117% (inactive)
same,"GFP response, % of DMSO",[5]; [17],118%
same,"GFP response, % of DMSO",[5]; [18],107%
C/C(=N\Nc1ncnc2sc(C)c(C)c12)c1ccccn1,GFP response vs DMSO,[1],194% (inactive)
same,GFP response vs DMSO,[1]; [17],112%
same,GFP response vs DMSO,[1]; [18],175%
same,GFP response relative to DMSO,[2],434% (active)
same,GFP response relative to DMSO,[2]; [19],395%
same,GFP response vs DMSO,[3],967% (active)
same,"GFP response, % of DMSO",[4],107% (inactive)
same,"GFP response, % of DMSO",[5],449% (active)
same,"GFP response, % of DMSO",[5]; [17],118%
same,"GFP response, % of DMSO",[5]; [18],921%
C/C(=N\NC(=O)c1ccc(Cl)c(Cl)c1)c1ccccn1,GFP response vs DMSO,[1],104% (inactive)
same,GFP response vs DMSO,[1]; [17],96.4%
same,GFP response vs DMSO,[1]; [18],88.5%
same,GFP response relative to DMSO,[2],269% (active)
same,GFP response vs DMSO,[3],118% (inactive)
same,"GFP response, % of DMSO",[4],127% (inactive)
same,"GFP response, % of DMSO",[5],114% (inactive)
same,"GFP response, % of DMSO",[5]; [17],97.6%
same,"GFP response, % of DMSO",[5]; [18],99.3%
Cc1ccccc1NC(=O)COC(=O)c1cc(=O)c2ccccc2o1,GFP response vs DMSO,[1],99.7% (inactive)
same,GFP response vs DMSO,[1]; [18],104%
same,GFP response relative to DMSO,[2],98.7% (inactive)
same,GFP response relative to DMSO,[2]; [20],98.7%
same,GFP response relative to DMSO,[2]; [19],86%
same,GFP response vs DMSO,[3],97.8% (inactive)
same,"GFP response, % of DMSO",[4],95.4% (inactive)
same,"GFP response, % of DMSO",[5],104% (inactive)
CCOC(=O)c1cc(-c2ccc(/C=C3/C(=O)NC(=O)C(C#N)=C3C)o2)ccc1Cl,GFP response vs DMSO,[1],67.6% (inactive)
same,GFP response vs DMSO,[1]; [18],55.4%
same,GFP response relative to DMSO,[2],240% (active)
same,GFP response relative to DMSO,[2]; [20],141%
same,GFP response relative to DMSO,[2]; [19],231%
same,GFP response vs DMSO,[3],160% (inactive)
same,"GFP response, % of DMSO",[4],104% (inactive)
same,"GFP response, % of DMSO",[5],118% (inactive)
same,"GFP response, % of DMSO",[5]; [17],103%
same,"GFP response, % of DMSO",[5]; [18],101%
C#CCN(C)Cc1ccccc1,double positive events,[6],66.2%
same,vesicle binding response,[6],248% (inactive)
same,inhibition,[7],-2.82% (inactive)
same,superoxide response (% of plate),[8],102% (inactive)
same,aptamer binding inhibition,[9],2% (inactive)
same,response,[10],-26.9% (inactive)
same,inhibition,[11],-10.1% (inactive)
same,response,[12],-1.24% (inactive)
same,binding (% of control),[13],99.9% (inactive)
same,efflux inhibition (fraction of control),[14],-0.04 (inactive)
same,inhibition,[15],2% (inactive)
same,differentiation response,[16],-8.93% (inactive)
